Test results from ChEMBL document CHEMBL4513216, “Probing the Open Global Health Chemical Diversity Library for Multistage-Active Starting Points for Next-Generation Antimalarials” (ACS Infect Dis, 2020).
The whole screen tested about 69,000 compounds, of which about 8,600 (12%) showed an effect of 50% or more. For the sample, strong results were picked, then their nearest neighbours and some compounds at random.

These molecules were tested on Plasmodium berghei (assay: Screen against P. berghei liver stage (PbLuc), transformed with Luciferase, at 10uM). Conditions: tested at 10 uM.
Format: functional, HepG2

| Compound | INHIBITION [%] |
| --- | --- |
| OC(CNCc1nnc2ccccn12)c1ccc2c(c1)OCCCO2 (configuration not stated) | 17 |
| Cc1cnn(CC2CN(Cc3nc4ccccc4nc3C)CCO2)c1 (configuration not stated) | 58 |
| O=C1CCCC2=Nc3nonc3NC(c3cc(Cl)ccc3F)C12 (configuration not stated) | 76.8 |
| Cc1ccccc1OCCN(C)Cc1noc(CC(C)C)n1 | 33.7 |
| CN(C)CCN1CCN(Cc2cccs2)Cc2cccnc21 | 7.53 |
| COCC(=O)N1CCCC(c2noc3nc(C)cc(C(F)(F)F)c23)C1 (configuration not stated) | 24.4 |
| CS(=O)(=O)CCn1ccc(NC(=O)Cc2ccccc2Cl)n1 | 25.2 |
| Cc1cc(C(F)(F)F)c2c(C3CCCN(C(=O)C4CC4)C3)noc2n1 (configuration not stated) | 26.8 |
| CCn1ccc(-c2nnc(SCC(=O)Nc3ccc(C)cc3)n2CC)n1 | 7.38 |
| COc1ccc(OC)c(C2CCN(C(=O)CCc3n[nH]c(N)n3)C2)c1 (configuration not stated) | -24 |
| COc1cccc2c1OCC(C(=O)N(C)CCCc1cnn(C)c1)C2 (configuration not stated) | 40.9 |
| CCc1noc(C(C)N(C)CC(=O)Nc2ccccc2Cl)n1 (configuration not stated) | 21.7 |
| Cc1cccc(C(=O)N2C[C@@H]3C(CC(=O)NC(C)C)[C@@H]3C2)n1 (some centres not stated) | -50.4 |
| Cc1ccccc1C1(C(=O)NCCN2CCC(C)CC2)CCOCC1 | 55.1 |
| O=C(NC1CCN(C2CC2)CC1)c1cc(Cl)ccc1-n1cnnn1 | 62.8 |
| c1ccc(-c2noc(CN3CCC(c4ccn[nH]4)CC3)n2)cc1 | 35.1 |
| CN(C)C(=O)CN1C(=O)[C@@H]2CC[C@H]1CN(Cc1ccccc1C#N)C2 | 23.9 |
| Cc1cc(-c2cc(S(=O)(=O)N3C[C@H](C4CC4)[C@@H](N)C3)c(C)s2)[nH]n1 | 25.5 |
| COCC(=O)N1CCC(c2cc(-c3ccc(N)nc3)cc(C)n2)CC1 | 7.19 |
| CN(C)C(=O)[C@@H]1C[C@@H]2CCN(Cc3ccc4c(c3)OCO4)C[C@@H]2O1 | 13.1 |
| COCCN(Cc1sccc1C)C(=O)COc1cccnc1 | -32.6 |
| CN(CC(=O)N1CCCC1Cn1cccn1)Cc1ccccc1 (configuration not stated) | 48.2 |
| CCN(CC(O)c1ccc(C)cc1)C(=O)NC(C)C (configuration not stated) | 17.8 |
| CC(O)CN1CCN(C(=O)c2cc3ccccc3[nH]c2=O)CC1 (configuration not stated) | 16.6 |

| Compound | INHIBITION [%] |
| --- | --- |
| Cc1ccc(C2CSCCN2C(=O)c2cccnc2)cc1 (configuration not stated) | -39.8 |
| CCOc1ccccc1N1CCN(c2nnc(C)o2)CC1 | 7.4 |
| c1ccc(CN2Cc3nccn3CC(Cn3cncn3)C2)nc1 (configuration not stated) | -37.9 |
| O=C(c1cc(C2CC2)[nH]n1)N1CCN(Cc2ccncc2)CC1 | -0.113 |
| CC(C)OCCOCc1cccc(NC(=O)NCC(=O)N(C)C)c1 | 44.4 |
| CC1CCN(C(=O)c2sccc2-n2cnnn2)CC1 | 20.3 |
| Cn1ncc2ccc(C3CCCN(Cc4cccs4)C3)nc21 (configuration not stated) | 20.74 |
| CCN(C)CC(=O)N1CCCC(c2nnc(CN3CCOCC3)n2C)C1 (configuration not stated) | 55.7 |
| O=C(NCC(=O)N1CCCC1)c1nc(Cc2c(Cl)cccc2Cl)no1 | -32.8 |
| CCC(C)N1C(=O)c2ccc(C(=O)NCCc3c[nH]cn3)cc2C1=O (configuration not stated) | 53.2 |
| Cc1ccccc1CCCN(Cc1ccccn1)S(C)(=O)=O | 51 |
| c1ccc2c(c1)OCCCC2NCc1nnc2n1CCCCC2 (configuration not stated) | -0.55 |
| COCC1COCCC12CCN(Cc1cccs1)CC2 (configuration not stated) | 23.6 |
| COc1cc(CN(C)C(C)c2ccccn2)cc2c1OCO2 (configuration not stated) | 58.6 |
| O=C(O)c1cncc(Cc2cccc(F)c2)c1 | -19.7 |
| O=C(c1nc(Cc2c[nH]c3ccccc23)no1)N1CCCCC1 | 55.4 |
| CNc1ncc(CN(C)Cc2cc(O)c3cc(C)cc(C)c3n2)cn1 | 35.5 |
| OC(CN1CCC(CNCc2ccccn2)CC1)c1ccccc1 (configuration not stated) | -36.1 |
| CC(=O)Nc1nc(C(=O)NC(C)c2ccc(F)cc2)cs1 (configuration not stated) | -45.2 |
| COc1nc(C)ccc1CNC(=O)NC(c1ncc(C)s1)C1CC1 (configuration not stated) | -21.1 |
| CC(C)c1nc(CNCC2CCCN2c2cccnn2)cs1 (configuration not stated) | -16.8 |
| COc1cccc(-c2ncc3c(n2)N(C)CCN(CCN(C)C)C3=O)c1 | 57.5 |
| Cc1c[nH]c(CN(C)c2nc(C3CCCC3)nc3c2cnn3C)n1 | 60.1 |
| CCCN(C)c1ncc2c(n1)N(C)CCN(CC1CC1)C2=O | 5.56 |

| Compound | INHIBITION [%] |
| --- | --- |
| Cc1ccc(C)c(-c2[nH]c3ccccc3c2C(=O)O)c1 | 13.5 |
| CSc1nc2cc(C)n(CC(=O)NC(C)C)c2c(=O)n1CC(C)C | 43.9 |
| Cc1ccc(C(=O)N2CCC3(CC2)c2ccccc2[C@@H](N)[C@@H]3O)cc1F | 35.1 |
| NC(=O)C1(c2cnccn2)CCCN1Cc1ccc(Cl)c(F)c1 (configuration not stated) | -6.3 |
| O=C(NCc1ncc[nH]1)c1c(F)cccc1I | 25.5 |
| COc1cnc(N2CC(N3CCOCC3)C2)nc1-c1ccnn1C | 41 |
| O=c1cc(N2CCCCC2)cnn1CCCn1cccn1 | -54 |
| Cc1csc(C(C)(C)NCc2ncc(-c3ccc(F)cc3)o2)n1 | -46.4 |
| CN(C(=O)Cc1cccs1)C1CCN(c2ccccn2)CC1 | 54.4 |
| CC(C)NC(=O)N1CCc2ncnc(-c3ccncc3)c2CC1 | -7.24 |
| N#Cc1ccc(C(=O)N2CCCSCC2CN2CCCC2)cc1 (configuration not stated) | 40.8 |
| O=C(CCc1ccccc1F)NS(=O)(=O)c1ccc2c(c1)OCCCO2 | 16 |
| O=C(c1ccccn1)N(CCO)Cc1cc(Br)ccc1F | -0.759 |
| CCCN1Cc2cc(Br)ccc2OCC1=O | 68 |
| CN1CCCN(S(=O)(=O)c2cccc(C(=O)N3CCCCCC3)c2)CC1 | 36 |
| CN(C)C(=O)c1cccc(CN2CCN(CC(O)C(C)(C)C)CC2)c1 (configuration not stated) | -13.5 |
| O=c1[nH][nH]cc1-c1ccnc(NCCN2CCCC2)n1 | 25.3 |
| CN(C)C(=O)CN1CCCN(CC2CCOc3ccccc3C2)CC1 (configuration not stated) | 75.2 |
| O=C1OCCC1N1CCN(c2ccccn2)CC1 (configuration not stated) | 59.3 |
| CCc1cc(N2CCC(NCCc3ccccc3F)CC2)nc(C)n1 | 11 |
| CSc1nnc(CC2CCN(C(=O)Cc3ccncc3)CC2)n1C | 64.7 |
| COCCNC(=O)c1cc2c(s1)CCN2S(C)(=O)=O | 6.55 |
| Cc1nc(C(=O)N2CCN(S(C)(=O)=O)[C@@H]3CS(=O)(=O)C[C@@H]32)cs1 | 39.8 |
| CS(=O)(=O)NCCn1ccc(-c2cccs2)n1 | 22.5 |
